In the library only some 6.5% were active in any assay of this set; here they are far more common.
HCMV antiviral: human cytomegalovirus inhibition | HFF cells, HCMV-luciferase reporter, 72 h; stronger effect = lower value | activity change, negative = inhibition, % at 57.5 µM | hit rate 4.5% among 410,000 | AID 1259415; in the data active = activity change below about -60%; inconclusive = no clear call, values can overlap the other calls; inactive = above about -39%
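Two-dose cell screen: HFF monolayers treated with compounds and infected with luciferase-expressing HCMV at 1 PFU/cell, 72 h at 37C, then lysed for luciferase measurement.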
Marburg entry inh: inhibitors of Marburg virus binding or cell entry; Marburg virus pseudotyped entry inhibition, cell reporter; Potency, µM (highest dose often 37.8 µM), usual class: inhibitors; hit rate 1.8% among 300,000; AID 540276; calls by dose curve; tested in HEK293 cells
Vaccinia mCherry: inhibitors of vaccinia virus infection (mCherry reporter signal) | Vaccinia virus mCherry reporter infection, fluorescence | Potency, µM (top dose mostly 36.5 µM), actives largely listed as inhibitors | hit rate 0.63% among 310,000 | AID 720579; calls by dose curve; tested in A549 cells; also: nearly all actives have a fitted effect of over 35% in size
Vaccinia Venus: vaccinia inhibition (Venus reporter); hit rate 0.46% among 330,000; Vaccinia virus Venus reporter expression, fluorescence; Potency, µM (titrated, usually from 36.5 µM), actives largely listed as inhibitors; calls by dose curve; tested in A549 cells; also: nearly all actives have a fitted effect of over 30% in size
LASV entry inh: blocks Lassa virus binding to or entry into cells; hit rate 1.2% among 300,000; Potency, µM (doses to about 37.9 µM), hits mostly inhibitors; AID 540256; Lassa virus pseudotype entry inhibition, cell reporter; calls by dose curve; tested in HEK293 cells; also: nearly all actives have a fitted effect of over 50% in size
FMDV antiviral: foot and mouth disease virus antiviral activity | hit rate 1.2% among 410,000 | AID 1159524 | Potency, µM (titrated, usually from 57.9 µM), usual class: inhibitors | FMDV antiviral cell-based qHTS; calls by dose curve; tested in HEK293T cells; also: read-out not given here; nearly all actives have a fitted effect of over 45% in size
A number is an active result; - = inactive; ? = inconclusive; . = no result given; + = active, no number; ! = not confirmed by another sample.

SMILES	HCMV antiviral	Marburg entry inh	Vaccinia mCherry	Vaccinia Venus	LASV entry inh	FMDV antiviral
CCCNC(=S)Nc1ccc(Br)cc1	-	-	.	-	-	-
COc1cc2ncnc(NCCc3ccccc3)c2cc1OC	?	.	.	.	.	20µM
O=C(CSc1nnc(-c2cccs2)n1CC1CCCO1)N1CCCC1 (stereo not given)	-	-	-	-	-	-
Cc1cc(N2CCCC2=O)cc(C)c1S(=O)(=O)NCCOc1ccc(C(C)(C)C)cc1	-90.6	?	?	?	11.6µM	?
O=C(c1cc(-c2ccc(O)cc2)on1)N1CCCC1	-	11µM	-	-	?	-
CC1Cc2ccccc2N1S(=O)(=O)c1cccc(C(=O)NCc2ccco2)c1 (stereo not given)	?	?	-	-	10µM	-
O=C(O)c1ccc(COc2ccc3ccccc3c2)o1	-	.	.	.	.	-
COc1ccc(CNCCC(c2ccc(OC(C)C)cc2)c2ccccc2OC)cc1OC (stereo not given)	-98.5	?	-	-	?	?
Nc1c(Cl)ncnc1NCCc1ccc(O)cc1	-70	.	?	-	.	-
CC(=O)c1cn(CC(=O)Nc2ccccc2)c2ccccc12	-73	?	.	.	?	?
COc1ccc(S(=O)(=O)N2CCN(c3nc(-c4ccccc4)nc4ccccc34)CC2)cc1	.	.	-	-	.	.
COc1ccc(NC(=O)CSc2c3c(nc4ccccc24)CCCC3)c(OC)c1	-	?	-	-	?	35µM
O=C(Cn1c(=O)nc(-c2ccccc2)c2ccccc21)NCc1ccc(Cl)cc1	-94	.	-	-	?	-
O=C(Nc1nc(-c2cccs2)cs1)c1cccc(S(=O)(=O)N2CCCCCC2)c1	-	?	?	?	-	-
O=[N+]([O-])c1ccc(/C=N/N=C/c2ccc([N+](=O)[O-])o2)o1	-99.5	?	-	-	?	?
Cc1c(C(=O)NCc2ccc([N+](=O)[O-])cc2)sc(=O)n1Cc1ccc(-c2ccccc2)cc1	-84	.	-	-	.	-
O=C(COc1ccc(F)cc1)OCc1cc(=O)n2nc(C3CCCCC3)sc2n1	-	.	-	-	-	-
N#Cc1c(NCc2ccccc2)ccnc1NCc1cccnc1	-80	?	?	?	-	-
COc1ccc(NC(=O)OC[C@@H]2CSCCS(=O)(=O)N2)cc1	-	.	.	.	?	.
O=C(NCc1ccncc1)[C@@H]1CCCN1C(=O)[C@@H]1CCCN1C(=O)c1ccccc1	-	.	-	-	.	-
Cc1ccc(OCC(=O)Nc2ccc(N3CCN(C(=O)c4ccc(C)cc4)CC3)cc2)cc1	-	-	-	-	-	-
CCOc1ccccc1N(C)C(=O)NCc1noc2ccccc12	-	.	-	-	-	-
CN(Cc1ccco1)c1nc(-c2ccccc2C(F)(F)F)nc2ccccc12	.	.	.	.	.	-
CCCn1c(/N=C/c2cc(OC)ccc2O)nc2ccccc21	-	-	-	-	-	-
Nc1ccc(-c2cnc(-c3ccc(N)cc3)nc2)cc1	-	?	.	.	?	-
SMILES	HCMV antiviral	Marburg entry inh	Vaccinia mCherry	Vaccinia Venus	LASV entry inh	FMDV antiviral
COc1ccc(S(=O)(=O)N(C)c2ccc(C(=O)N3CCC(C(N)=O)CC3)cc2)cc1OC	-100.4	-	-	-	-	-
CCCCCCCCCc1ccc(OCCOCCO)cc1	.	.	-	?	.	11.2µM
COc1ccc2nc(NC(=O)c3nc(S(=O)(=O)Cc4ccccc4F)ncc3Cl)sc2c1	-88	?	-	-	?	?
Cc1ncc2c(c1CNS(=O)(=O)N(C)C)CCN(C(=O)c1ccc(F)cc1Cl)C2	.	.	-	-	.	-
Cc1ccc(OC[C@H](O)CNS(=O)(=O)c2ccccc2C(=O)O)cc1	.	-	.	.	.	.
COc1ccc(N2C(=O)CCSC23C(=O)N(Cc2ccc(F)cc2)c2ccccc23)cc1 (stereo not given)	?	.	11µM	?	?	-
COc1ccc(C(O)c2ncc(-c3ccccc3)[nH]2)c(OC)c1 (stereo not given)	-66.5	.	-	-	.	-
Cc1ccccc1C(=O)N1CCN(c2ccc(NC(=S)NC(=O)c3cccs3)cc2)CC1	-	.	.	.	.	-
Cc1cc(NC(=O)c2ccccc2)n(-c2nc3ccccc3[nH]2)n1	-	.	.	.	.	-
CC(=O)Nc1ccc(OS(=O)(=O)c2ccc(Cl)cc2)cc1	-	-	-	-	-	-
CC/C(=N/Nc1ccc(Cl)cc1)c1cnnc(SC)n1	-	-	-	-	-	-
COc1ccc(-c2csc3ncnc(N4CCN(S(=O)(=O)c5ccc(C)cc5)CC4)c23)cc1	-	?	?	-	-	-
COc1ccc(CCNC(=O)c2ccc(-c3ccc([N+](=O)[O-])cc3Cl)o2)cc1OC	-	?	-	-	?	12.6µM
Cn1ccc2cc(NC(=O)Nc3cccnc3)ccc21	-100	.	-	-	.	-
c1cncc(-c2nc(NCC3COc4ccccc4O3)c3ccccc3n2)c1 (stereo not given)	-	?	?	11µM	-	22µM
CC(C)(C)S(=O)N1Cc2cc(C(=O)NCC(F)(F)F)nc(-c3cccc(-c4cccc(F)c4)c3)c2[C@@H]1CCO (stereo not given in full)	-77	.	?	?	.	-
Cc1nc(C(=O)NNC(=O)c2ccc(C(F)(F)F)cc2)cs1	-89	?	?	-	-	-
COC(=O)c1ccc(CN2C(=O)[C@@]3(CC(C)=CC[C@@H](COc4ccccc4)O3)c3ccccc32)cc1	.	-	.	.	.	.
O=C(Cc1ccc(Cl)cc1)Nc1ccc2oc(=O)ccc2c1	-64	-	-	-	-	-
CC(=O)Nc1ccccc1NC(=O)c1ccc(C)cc1C	-63	?	-	-	-	-
Brc1ccc2nc(-c3ccc(CN4CCC5(CC4)CNc4ccccc45)cc3)c(-c3ccccc3)nc2c1	-	.	.	.	.	.
COC(=O)c1cc2oc3ccccc3c2n1CC(=O)Nc1ccc(OC)c(OC)c1OC	-	?	-	-	.	-
CC1CCc2c(sc(NC(=O)Cn3cnc([N+](=O)[O-])n3)c2C(N)=O)C1 (stereo not given)	-62.4	.	.	.	.	-
O=C(Nc1ccccc1)c1nc(S(=O)(=O)Cc2ccccc2F)ncc1Cl	.	.	-	-	.	.
Cc1nnc(SCC(=O)N2CCN(Cc3ccccc3)CC2)s1	-	-	.	.	-	-
Cc1cc(/C=N/NC(=O)CC#N)c(C)n1-c1ccc([N+](=O)[O-])cc1	-91	-	-	-	-	-
O=C(Cn1ncc2c1-c1ccccc1OC2)N1CCc2ccccc21	-	-	-	-	-	-
CCC(=O)N1CCN(c2ccc(NC(=O)COc3ccccc3Cl)cc2)CC1	?	?	.	.	?	32µM
COC1C(O)C(C)OC(OC2C(Oc3cccc4c(O)c5c(=O)oc6ccc(C)c7c(=O)oc(c34)c5c67)OC(C)C(O)C2O)C1O (stereo not given)	-97.2	?	-	-	?	?
